# Measurements reported in PubChem BioAssay (NCATS).
# Several values for one entry are separate records, joined by “and”; a condition that tells them apart may be missing. Equal values may be shown once. Records with an inconclusive call do not appear. The source holds several records for some structures; these can differ, active in one and inactive in another. Activity calls are given as the source filed them. Unless noted, calls follow the shape of the dose curve; as a rule, active = well fitted curve in either direction with a large enough effect (not every such curve was filed as active); inconclusive = small, poorly fitted or top-dose-only effect, or another doubt; inactive = flat fitted curve, though single readings scatter.
# Experiments:
# [1] = AP1 Signaling Pathway (AID 357); details: ME-180 AP-1-bla reporter, EGF-induced, beta-lactamase ratio, 5 h;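 also: ME-180 reporter cells stimulated with EGF at its EC50 level; % is scaled to controls: 0 for no effect and ±100 for the full control effect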
# Outline: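 Cells are seeded overnight, exposed to compound titrations and an EC50 level of EGF for 5 hours at 37 °C, then loaded with CCF4 dye for 2.5 hours. Beta-lactamase activity under the AP-1 element is read as a blue/green ratio.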
# [2] = target: Cytochrome P450 1A2 (Homo sapiens) (UniProt P05177); assay: p450-cyp1a2 (AID 410; calls by dose curve; also: potency is read from the fitted curve at half-maximal effect;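 as to activity change, negative = inhibition: -100% = full effect of reference inhibitor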); details: recombinant CYP1A2, luciferin-ME demethylation, luminescence; series mostly up to 57 µM
# Outline: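 20nM CYP1A2 with 100uM Luciferin-ME (at Km) in 100mM KPO4; compound preincubated 10 min, NADPH regeneration added, 60 min at room temperature. Luciferin quantified by luminescence after detection reagent; normalized to 57 uM furafylline.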
# [3] = NFAT Signaling Pathway (AID 444); details: Jurkat NFAT-bla M1, carbachol, beta-lactamase ratio, 5 h;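 also: carbachol stimulus at about its EC50 of 1 µM final; % is scaled to controls: 0 for no effect and ±100 for the full control effect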
# Outline: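 Jurkat cells carrying an NFAT-driven β-lactamase reporter and co-transfected muscarinic M1 receptor were treated with compound plus carbachol (1 uM final, an EC50 level) for 5 h at 37 °C. CCF4 loading followed for 1 h at RT; 460/530 nm ratio gave %activity.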
# [4] = Stat Signaling Pathway (AID 446); details: ME-180 SIE beta-lactamase reporter, IL-6 stimulated, 5 h;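 also: ME-180 cervical cancer cells given 40 pM IL-6 alongside compound; SIE-controlled beta-lactamase reporter measured as 460/530 nm FRET emission ratio; % is scaled to controls: 0 for no effect and ±100 for the full control effect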
# Outline: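 ME-180 cells carrying a SIE-driven beta-lactamase reporter are stimulated with 40 pM IL-6 for 5 h at 37C in the presence of compound. The 460/530 nm FRET substrate ratio is read after 2.5 h at RT. Data are normalised to 300 pM IL-6 and to 125 nM JAK inhibitor controls.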
# [5] = target: Glucocorticoid receptor (Homo sapiens) (UniProt P04150); assay: GR-GFP Redistribution (AID 450;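 active = compounds whose dose series gives a full or clear partial fitted curve of increased nuclear translocation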; also: potency is read from the fitted curve at half-maximal effect); details: U2OS GR-GFP nuclear translocation, laser cytometry, 2 h
# [6] = target: Glucocorticoid receptor (Homo sapiens) (UniProt P04150); assay: GR-EFC Redistribution (AID 451; calls by dose curve; also: potency is read from the fitted curve at half-maximal effect); details: CHO-K1 GR-EFC translocation, beta-gal luminescence, 2 h
# Outline: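 CHO-K1 cells stably expressing nuclear-localized β-gal enzyme acceptor and GR fused C-terminally to the enzyme donor fragment; ligand-driven nuclear translocation restores β-gal by complementation. Compounds titrated up to 46 uM final, 2 h at 37 °C; luminescence read.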
# [7] = target: Mitogen-activated protein kinase 10 (Mus musculus) (UniProt Q61831); assay: JNK3 AlphaScreen Assay (AID 530); details: JNK3 lysate, c-Jun phosphorylation; series mostly up to 57.1 µM;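 also: kinase came from lysate of stimulated human HepG2 cells; signal reports phosphorylation of biotinylated GST-cJun 1-79 at Ser73 with 10 µM ATP; % is scaled to controls: 0 for no effect and ±100 for the full control effect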
# Outline: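 Inhibitors reduce antibody binding to phosphorylated biotin-cJun, lowering AlphaScreen luminescence. Lysates from HepG2 cells pre-activated by IL-1beta plus TNF-alpha supplied JNK3; compounds were titrated.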
# [8] = target: 3',5'-cyclic-AMP phosphodiesterase 4B (Homo sapiens) (UniProt Q07343); assay: qHTS Assay for Inhibitors of PDE-IV (AID 607; active = well fitted activation curve with a large enough effect in the main read-out, with a control signal flat, not every such curve was filed as active; also: % of control where 0% means no effect); details: HEK293 ACTOne CNG channel cells, membrane potential fluorescence; series mostly up to 22.9 µM
# Outline: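 HEK293 ACTOne cells with CNG channel (1000/well), endogenous PDE4; membrane potential dye, compounds up to 22.9 uM final. Fluorescence Ex 535/Em 590; RO 20-1724 (100 uM final) as reference.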
# [9] = target: Guanine nucleotide-binding protein G(i) subunit alpha-1 (Homo sapiens) (UniProt P63096); assay: qHTS Assay for Inhibitors of RGS12 GoLoco Motif Activity (Green Fluorophore) (AID 879; active = well fitted curve in the direction sought with a large enough effect; an effect the other way counts as inactive or inconclusive;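 also: 0% = labeled peptide with Gαi1 and full inhibition = labeled peptide alone without protein; negative values mean loss of peptide binding seen as reduced polarization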); details: Galphai1/FITC-RGS12 GoLoco peptide, fluorescence polarization; series mostly up to 57.1 µM
# Outline: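 Fluorescence polarization assay: 50 nM Gαi1 with 10 nM FITC-labeled RGS12 GoLoco peptide in 10 mM Tris pH 7.5, 150 mM NaCl, 0.1 mM GDP, 0.05% NP40, 10 min at room temperature with compound.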
# [10] = qHTS Assay for Identification of Small Molecule Agonists for Thrombopoietin (TPO) Signaling Pathway (AID 917; active = well fitted curve in the direction sought with a large enough effect; an effect the other way counts as inactive or inconclusive; also: % is scaled to controls: 0 for no effect and ±100 for the full control effect); details: TPO signaling pathway reporter cells, agonist qHTS, stimulated with TPO at its EC50; series mostly up to 38.5 µM
# Outline: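 Luminescence from a Glycoprotein IIb promoter–driven luciferase reporter served as read-out in murine Ba/F3 cells carrying the human TPO receptor. Cells, deprived of IL-3 overnight, received compounds with 26 pM TPO and were incubated 24 hrs at 37 C.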
# [11] = target: Pyruvate kinase (Leishmania mexicana) (UniProt Q27686); assay: qHTS Validation Assay for Inhibitors of Leishmania Mexicana Pyruvate Kinase (AID 945; active = well fitted curve in the direction sought with a large enough effect; an effect the other way counts as inactive or inconclusive;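 also: 0% = DMSO only neutral control wells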); details: purified L. mexicana pyruvate kinase, enzyme activity, E451W mutant enzyme; series mostly up to 57.5 µM
# Outline: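 LmPYK E451W 0.2 nM; 0.5 mM PEP, 0.1 mM ADP, 7 mM MgCl2, 50 mM KCl, imidazole pH 7.2, 0.01% Tween 20, 0.05% BSA; 1 h RT; PKLight luminescence; DMSO-normalized.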
# [12] = target: Pyruvate kinase PKM (Homo sapiens) (UniProt P14618); assay: qHTS Assay for Activators of Human Muscle Pyruvate Kinase (AID 954; active = well fitted curve in the direction sought with a large enough effect, not every such curve was filed as active;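 also: 0% = uninhibited enzyme and -100% = no enzyme or full thiadiazolimine inhibition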); details: purified human muscle pyruvate kinase, luciferase-coupled luminescence, 1 h; series mostly up to 57.5 µM
# Outline: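 Purified human PKM2 (0.1 nM) with 0.5 mM PEP (Km) and 0.1 mM ADP in 50 mM imidazole pH 7.2, KCl, MgCl2, 1 h at room temperature; ATP formed read by coupled luciferase luminescence. Normalized to no-enzyme/110 uM thiadiazolimine inhibition; 0.3 nM enzyme column for activation.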
# [13] = target: Alpha-galactosidase A (Homo sapiens) (UniProt P06280); assay: Counterscreen for Glucocerebrosidase Inhibitors: qHTS Assay for Human alpha-Galactosidase at pH 4.5 (AID 992; active = well fitted curve in the direction sought with a large enough effect; an effect the other way counts as inactive or inconclusive; also: 0% is about no effect); details: purified enzyme, fluorogenic substrate; series mostly up to 76.9 µM
# Outline: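 Human enzyme (2 nM) with 80 uM 4-methylumbelliferyl alpha-D-galactopyranoside in 50 mM citric acid, 0.005% Tween-20, pH 4.5, 20 min at room temperature. Compounds 0.7 nM–77 uM; fluorescence Ex 365/Em 440 after pH 10 stop; AC50 from Hill fits.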
# [14] = target: alpha-glucosidase (Oryza sativa, rice) (UniProt Q653V4); assay: Counterscreen for Glucocerebrosidase Inhibitors: qHTS Assay for Rice alpha-Glucosidase at pH 5.0 (AID 997; active = well fitted curve in the direction sought with a large enough effect; an effect the other way counts as inactive or inconclusive;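 also: 0% = full activity with enzyme and -100% = basal without enzyme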); details: rice alpha-glucosidase enzyme activity; series mostly up to 76.9 µM
# Outline: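 Rice alpha-glucosidase (4 nM final) with 400 uM 4-methylumbelliferyl-alpha-D-glucopyranoside in citrate buffer pH 5.0, 20 min at room temperature, stopped at pH 10; fluorescence 365/440 nm, compounds 0.7 nM–77 uM, AC50 from Hill fits.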
# [15] = qHTS Assay for Lipid Storage Modulators (AID 1519; calls by dose curve); details: Drosophila S3 cells, BODIPY lipid droplet/cell ratio, laser cytometry, cells loaded with oleic acid
# Outline: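 Cells seeded at 5,000 per well were treated with compounds over a concentration series and loaded with oleic acid (400 uM, as added). Lipid droplet fluorescence (488 nm excitation, 500-530 nm channel) was read by laser-scanning cytometry and normalized to 20 uM Triacsin C.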
# [16] = target: Ubiquitin carboxyl-terminal hydrolase 1 (Homo sapiens) (UniProt O94782); assay: Inhibitors of USP1/UAF1: Pilot qHTS (AID 504865; active = well fitted curve in the direction sought with a large enough effect; an effect the other way counts as inactive or inconclusive;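 also: rhodamine fluorescence freed from ubiquitin-rhodamine substrate followed over time; top concentration of the series differs between compounds; % is scaled to controls: 0 for no effect and ±100 for the full control effect; nearly all actives have a fitted effect of over 35% in size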); details: purified USP1/UAF1, Ub-rhodamine cleavage fluorescence; series mostly up to 54.9 µM
# Outline: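 In 50mM HEPES pH 7.8 containing 0.5mM EDTA, 1mM TCEP, 0.1 mg/ml BSA and 0.01% Tween-20, 1nM USP1/UAF1 is exposed to compound for 15 min, then Ub-Rho (150nM final) is added and fluorescence is read over time.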
# [17] = target: Lysosomal acid glucosylceramidase (Homo sapiens) (UniProt P04062); assay: Glucocerebrosidase-p2 (AID 348; in the data active = potency below about 10 µM; also: potency is read from the fitted curve at half-maximal effect); details: purified GBA, blue fluorogenic substrate, 40 min
# Outline: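 Compounds titrated from 0.6 nM upwards against 0.2 nM enzyme in pH 5.9 citric acid/KH2PO4, taurocholate, tween-20; blue fluorogenic substrate 80 uM, 40 min room temperature, stopped and read Ex 365/Em 440 for AC50.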
# [18] = qHTS profiling for inhibitors of Plasmodium falciparum proliferation (AID 504749; active = well fitted curve in the direction sought with a large enough effect; an effect the other way counts as inactive or inconclusive;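 also: 0% = DMSO vehicle and full inhibition = artemisinin control; nearly all actives have a fitted effect of over 60% in size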); details: P. falciparum in erythrocytes, SYBR Green DNA, 72 h, at 28.7 µM (top of the series)
# Outline: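 Parasite proliferation within erythrocytes, 72 h exposure. Endpoint: SYBR Green I fluorescence after overnight lysis at room temperature. Controls: 0.29 uM artemisinin, DMSO.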
# [19] = measured here: cell count channel max response
# [20] = measured here: lipid channel max response
# Cytochrome P450 1A2 (Homo sapiens), sequence (P05177 whole entry, looked up): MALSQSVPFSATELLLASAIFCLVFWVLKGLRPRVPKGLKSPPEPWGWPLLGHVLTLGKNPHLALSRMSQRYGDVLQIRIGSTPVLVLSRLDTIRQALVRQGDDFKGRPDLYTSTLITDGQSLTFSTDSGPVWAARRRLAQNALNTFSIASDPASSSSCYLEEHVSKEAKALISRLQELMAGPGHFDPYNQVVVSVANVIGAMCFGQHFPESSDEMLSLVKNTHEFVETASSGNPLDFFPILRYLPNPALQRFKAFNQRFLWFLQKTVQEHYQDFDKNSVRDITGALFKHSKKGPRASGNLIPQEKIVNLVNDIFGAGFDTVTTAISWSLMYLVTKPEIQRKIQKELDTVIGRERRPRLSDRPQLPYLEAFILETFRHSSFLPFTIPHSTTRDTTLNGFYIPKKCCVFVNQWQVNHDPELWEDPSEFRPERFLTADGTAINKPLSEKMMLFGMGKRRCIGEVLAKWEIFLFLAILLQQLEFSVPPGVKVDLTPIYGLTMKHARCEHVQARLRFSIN
# Ubiquitin carboxyl-terminal hydrolase 1 (Homo sapiens), sequence (O94782 whole entry, looked up): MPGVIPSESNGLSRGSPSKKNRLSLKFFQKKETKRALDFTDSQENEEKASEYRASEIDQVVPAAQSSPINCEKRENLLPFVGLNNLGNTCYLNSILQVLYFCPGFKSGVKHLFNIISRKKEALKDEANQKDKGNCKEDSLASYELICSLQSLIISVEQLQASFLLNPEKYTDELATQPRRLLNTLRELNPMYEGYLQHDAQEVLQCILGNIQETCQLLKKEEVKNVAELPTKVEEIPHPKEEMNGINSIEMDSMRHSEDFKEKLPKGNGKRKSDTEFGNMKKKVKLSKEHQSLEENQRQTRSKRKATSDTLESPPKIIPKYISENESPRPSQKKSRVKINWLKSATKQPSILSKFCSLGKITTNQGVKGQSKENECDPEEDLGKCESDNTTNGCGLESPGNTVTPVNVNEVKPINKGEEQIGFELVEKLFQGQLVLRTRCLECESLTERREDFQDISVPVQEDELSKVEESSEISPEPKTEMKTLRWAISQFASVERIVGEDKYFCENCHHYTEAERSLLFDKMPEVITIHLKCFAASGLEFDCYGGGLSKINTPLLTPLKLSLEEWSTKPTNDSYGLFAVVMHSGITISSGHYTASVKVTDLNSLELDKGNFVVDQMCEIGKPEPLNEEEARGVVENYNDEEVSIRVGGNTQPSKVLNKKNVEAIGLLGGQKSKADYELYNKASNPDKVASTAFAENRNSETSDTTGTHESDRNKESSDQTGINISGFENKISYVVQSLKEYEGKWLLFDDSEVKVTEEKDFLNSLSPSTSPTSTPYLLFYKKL
# 3',5'-cyclic-AMP phosphodiesterase 4B (Homo sapiens), sequence (Q07343 whole entry, looked up): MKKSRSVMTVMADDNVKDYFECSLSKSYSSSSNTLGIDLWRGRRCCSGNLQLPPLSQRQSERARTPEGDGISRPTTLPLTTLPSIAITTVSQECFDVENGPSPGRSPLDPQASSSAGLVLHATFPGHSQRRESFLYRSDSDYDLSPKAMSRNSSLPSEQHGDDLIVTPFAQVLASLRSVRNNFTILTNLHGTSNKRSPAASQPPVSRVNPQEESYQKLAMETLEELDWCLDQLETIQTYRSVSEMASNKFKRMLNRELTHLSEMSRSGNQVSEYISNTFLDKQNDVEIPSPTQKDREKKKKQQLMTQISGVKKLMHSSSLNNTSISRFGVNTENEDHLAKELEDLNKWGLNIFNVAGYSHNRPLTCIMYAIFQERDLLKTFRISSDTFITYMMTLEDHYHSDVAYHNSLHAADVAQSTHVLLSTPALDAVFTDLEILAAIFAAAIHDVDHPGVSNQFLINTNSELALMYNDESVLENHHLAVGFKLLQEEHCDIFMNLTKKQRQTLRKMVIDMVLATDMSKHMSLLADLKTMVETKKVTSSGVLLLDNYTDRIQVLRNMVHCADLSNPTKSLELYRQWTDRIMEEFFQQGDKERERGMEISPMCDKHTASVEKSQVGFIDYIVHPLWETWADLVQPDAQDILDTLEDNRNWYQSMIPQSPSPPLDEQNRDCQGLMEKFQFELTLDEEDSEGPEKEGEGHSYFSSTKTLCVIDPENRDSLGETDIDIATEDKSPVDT
# Alpha-galactosidase A (Homo sapiens), sequence (P06280 whole entry, looked up): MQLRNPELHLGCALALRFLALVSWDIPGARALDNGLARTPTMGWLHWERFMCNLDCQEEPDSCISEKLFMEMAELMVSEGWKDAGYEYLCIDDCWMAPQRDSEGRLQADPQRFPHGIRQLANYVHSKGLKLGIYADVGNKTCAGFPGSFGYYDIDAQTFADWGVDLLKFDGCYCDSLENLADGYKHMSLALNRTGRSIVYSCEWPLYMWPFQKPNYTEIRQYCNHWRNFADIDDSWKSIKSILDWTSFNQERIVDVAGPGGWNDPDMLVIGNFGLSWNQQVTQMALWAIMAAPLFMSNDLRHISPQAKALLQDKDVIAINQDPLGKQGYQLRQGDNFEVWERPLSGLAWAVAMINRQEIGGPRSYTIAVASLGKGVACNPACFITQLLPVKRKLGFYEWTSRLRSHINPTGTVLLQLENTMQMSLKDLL
# Pyruvate kinase (Leishmania mexicana), sequence (Q27686 2-499 E452W): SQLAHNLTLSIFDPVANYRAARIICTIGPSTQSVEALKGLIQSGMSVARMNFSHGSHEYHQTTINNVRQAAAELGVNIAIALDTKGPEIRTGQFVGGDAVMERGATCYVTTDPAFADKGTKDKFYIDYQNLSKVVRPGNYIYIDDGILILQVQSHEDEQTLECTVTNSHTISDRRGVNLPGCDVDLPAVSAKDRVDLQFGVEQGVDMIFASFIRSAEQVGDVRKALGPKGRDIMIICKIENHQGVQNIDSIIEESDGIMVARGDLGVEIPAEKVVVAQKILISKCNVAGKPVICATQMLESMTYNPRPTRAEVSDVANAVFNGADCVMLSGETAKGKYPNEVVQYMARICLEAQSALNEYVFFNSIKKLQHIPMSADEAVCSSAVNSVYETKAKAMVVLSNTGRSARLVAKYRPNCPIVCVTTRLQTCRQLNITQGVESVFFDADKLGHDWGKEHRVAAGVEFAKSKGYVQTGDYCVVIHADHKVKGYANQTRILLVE
# Glucocorticoid receptor (Homo sapiens), sequence (P04150 whole entry, looked up, the tested form may be a part): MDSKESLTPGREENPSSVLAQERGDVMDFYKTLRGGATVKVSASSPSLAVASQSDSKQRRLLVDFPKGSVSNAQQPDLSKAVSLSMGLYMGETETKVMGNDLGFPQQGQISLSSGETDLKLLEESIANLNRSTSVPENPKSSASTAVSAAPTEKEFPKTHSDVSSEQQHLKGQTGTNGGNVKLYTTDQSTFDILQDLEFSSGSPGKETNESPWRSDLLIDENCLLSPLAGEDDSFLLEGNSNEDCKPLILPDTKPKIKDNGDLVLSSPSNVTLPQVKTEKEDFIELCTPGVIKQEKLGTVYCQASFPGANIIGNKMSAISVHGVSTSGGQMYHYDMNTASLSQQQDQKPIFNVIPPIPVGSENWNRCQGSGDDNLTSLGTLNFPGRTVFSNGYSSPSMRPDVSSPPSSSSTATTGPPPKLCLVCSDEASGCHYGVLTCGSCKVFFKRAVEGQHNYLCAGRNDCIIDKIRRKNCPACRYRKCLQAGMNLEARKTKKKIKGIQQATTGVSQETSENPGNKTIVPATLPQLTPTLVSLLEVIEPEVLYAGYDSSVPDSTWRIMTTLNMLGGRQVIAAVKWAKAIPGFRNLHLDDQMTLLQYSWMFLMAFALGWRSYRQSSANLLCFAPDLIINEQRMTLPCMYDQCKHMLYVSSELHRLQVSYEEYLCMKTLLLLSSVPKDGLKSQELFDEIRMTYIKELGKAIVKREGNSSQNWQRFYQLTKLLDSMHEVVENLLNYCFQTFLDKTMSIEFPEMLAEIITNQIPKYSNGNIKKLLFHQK
# Guanine nucleotide-binding protein G(i) subunit alpha-1 (Homo sapiens), sequence (P63096 whole entry, looked up): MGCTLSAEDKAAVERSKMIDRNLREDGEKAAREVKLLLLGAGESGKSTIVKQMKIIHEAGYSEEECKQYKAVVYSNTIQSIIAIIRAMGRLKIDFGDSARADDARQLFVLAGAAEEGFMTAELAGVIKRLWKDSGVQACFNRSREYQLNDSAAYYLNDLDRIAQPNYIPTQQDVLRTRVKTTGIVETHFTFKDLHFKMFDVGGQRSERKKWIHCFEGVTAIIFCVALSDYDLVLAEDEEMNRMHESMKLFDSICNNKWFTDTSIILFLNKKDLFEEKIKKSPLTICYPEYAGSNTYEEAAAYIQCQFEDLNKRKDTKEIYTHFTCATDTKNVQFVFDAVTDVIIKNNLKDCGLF
# Pyruvate kinase PKM (Homo sapiens), sequence (P14618 whole entry, looked up): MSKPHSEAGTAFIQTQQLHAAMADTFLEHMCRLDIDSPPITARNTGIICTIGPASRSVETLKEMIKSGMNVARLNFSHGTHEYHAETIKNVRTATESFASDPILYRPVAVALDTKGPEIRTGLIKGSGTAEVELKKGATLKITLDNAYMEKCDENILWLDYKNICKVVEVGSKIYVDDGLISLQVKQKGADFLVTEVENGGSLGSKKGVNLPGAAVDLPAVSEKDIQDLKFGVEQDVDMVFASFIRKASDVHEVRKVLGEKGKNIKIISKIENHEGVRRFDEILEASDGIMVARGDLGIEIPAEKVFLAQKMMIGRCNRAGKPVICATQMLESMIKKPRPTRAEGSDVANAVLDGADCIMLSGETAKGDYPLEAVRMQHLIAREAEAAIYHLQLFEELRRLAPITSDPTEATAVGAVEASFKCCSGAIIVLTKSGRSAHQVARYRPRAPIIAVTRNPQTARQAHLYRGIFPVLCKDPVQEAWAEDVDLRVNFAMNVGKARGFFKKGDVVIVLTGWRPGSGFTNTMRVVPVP
compound,measurement,setting,value
c1ccc([C@@H]2CN3CCSC3=N2)cc1,"activity change, negative = inhibition",[1]; at 17.2 µM (top of the series),0.374% (inactive)
same,"activity change, negative = inhibition",[1]; at 38 µM (top of the series),8.49% (inactive) and 7.24% (inactive)
same,Potency,[2],31.6 µM (active) and inactive and 10 µM (active)
same,"activity change, negative = inhibition",[3]; at 17.2 µM (top of the series),-19.6% (inactive)
same,"activity change, negative = inhibition",[3]; at 38 µM (top of the series),-1.25% (inactive) and -14% (inactive)
same,"activity, negative = inhibition",[4]; at 17.2 µM (top of the series),-3.45% (inactive)
same,"activity, negative = inhibition",[4]; at 38 µM (top of the series),11.8% (inactive)
same,Potency,[5],> 46 µM (inactive) and > 20.6 µM (inactive)
same,Potency,[6],> 46 µM (inactive) and > 20.6 µM (inactive)
same,Potency,[7],inactive
same,Potency,[8],inactive
same,Potency,[9],inactive
same,outcome,[10],inactive
same,outcome,[11],inactive
same,outcome,[12],inactive
same,outcome,[13],inactive
same,outcome,[14],inactive
same,"activity change, negative = inhibition",[15]; at 25.7 µM (top of the series),-1.37% (inactive)
same,max response,[15]; [19],3.69%
same,max response,[15]; [20],-1.44%
same,Potency,[16],inactive
Cn1c(=O)c(-c2ccccc2)nc2cnc(N3CCNCC3)nc21,Potency,[17],> 11.4 µM (inactive)
same,Potency,[2],12.6 µM (active)
same,Potency,[5],> 9.22 µM (inactive)
same,Potency,[6],> 46 µM (inactive)
same,Potency,[7],inactive
same,Potency,[8],inactive
same,"activity change, negative = inhibition",[15]; at 57.5 µM (top of the series),5.44% (inactive)
same,max response,[15]; [19],18.4%
same,max response,[15]; [20],28.4%
C[C@@H]1COc2c(N3CCN(C)CC3)c(F)cc3c(=O)c(C(=O)O)cn1c23,"activity change, negative = inhibition",[1]; at 17.2 µM (top of the series),-1.23% (inactive)
same,"activity change, negative = inhibition",[1]; at 38 µM (top of the series),11.6% (inactive)
same,Potency,[2],inactive
same,"activity change, negative = inhibition",[3]; at 17.2 µM (top of the series),-4.07% (inactive)
same,"activity change, negative = inhibition",[3]; at 38 µM (top of the series),4.93% (inactive)
same,"activity, negative = inhibition",[4]; at 17.2 µM (top of the series),4.46% (inactive)
same,"activity, negative = inhibition",[4]; at 38 µM (top of the series),-5.77% (inactive)
same,Potency,[7],inactive
same,Potency,[8],inactive
same,Potency,[9],inactive
same,outcome,[10],inactive
same,outcome,[11],inactive
same,outcome,[12],inactive
same,outcome,[13],inactive
same,outcome,[14],inactive
same,"activity change, negative = inhibition",[15]; at 25.7 µM (top of the series),-0.7% (inactive)
same,max response,[15]; [19],-7.85%
same,max response,[15]; [20],-10.5%
same,"activity, negative = inhibition",[18]; parasite line A,3.1% (inactive)
same,"activity, negative = inhibition",[18]; parasite line B,11.1% (inactive)
COc1ccc([C@H]2Sc3ccccc3N(CCN(C)C)C(=O)[C@H]2OC(C)=O)cc1,"activity change, negative = inhibition",[1]; at 17.2 µM (top of the series),-10.4% (inactive)
same,"activity change, negative = inhibition",[1]; at 38 µM (top of the series),-3.25% (inactive)
same,Potency,[2],inactive
same,"activity change, negative = inhibition",[3]; at 17.2 µM (top of the series),-5.79% (inactive)
same,"activity change, negative = inhibition",[3]; at 38 µM (top of the series),-3.5% (inactive)
same,"activity, negative = inhibition",[4]; at 17.2 µM (top of the series),-1.38% (inactive)
same,"activity, negative = inhibition",[4]; at 38 µM (top of the series),7.22% (inactive)
same,Potency,[5],> 46 µM (inactive) and > 20.6 µM (inactive)
same,Potency,[6],> 46 µM (inactive) and > 20.6 µM (inactive)
same,Potency,[8],inactive
same,outcome,[10],inactive
same,outcome,[11],inactive
same,outcome,[12],inactive
same,outcome,[13],inactive
same,outcome,[14],inactive
same,"activity change, negative = inhibition",[15]; at 25.7 µM (top of the series),-1.07% (inactive)
same,max response,[15]; [19],7.03%
same,max response,[15]; [20],9.95%
same,Potency,[16],inactive
CCn1cc(C(=O)O)c(=O)c2cc(F)c(N3CCN[C@@H](C)C3)c(F)c21,"activity change, negative = inhibition",[1]; at 17.2 µM (top of the series),-0.628% (inactive)
same,"activity change, negative = inhibition",[1]; at 38 µM (top of the series),12.1% (inactive)
same,Potency,[2],inactive
same,"activity change, negative = inhibition",[3]; at 17.2 µM (top of the series),-8.67% (inactive)
same,"activity change, negative = inhibition",[3]; at 38 µM (top of the series),-2.78% (inactive)
same,"activity, negative = inhibition",[4]; at 17.2 µM (top of the series),9.73% (inactive)
same,"activity, negative = inhibition",[4]; at 38 µM (top of the series),26.7% (inactive)
same,Potency,[5],> 46 µM (inactive) and > 20.6 µM (inactive)
same,Potency,[7],inactive
same,Potency,[8],inactive
same,Potency,[9],inactive
same,outcome,[10],inactive
same,outcome,[11],inactive
same,outcome,[12],inactive
same,outcome,[13],inactive
same,outcome,[14],inactive
same,"activity change, negative = inhibition",[15]; at 25.7 µM (top of the series),-0.691% (inactive)
same,max response,[15]; [19],-2.23%
same,max response,[15]; [20],-3.89%
same,Potency,[16],inactive
same,"activity, negative = inhibition",[18]; parasite line A,5.09% (inactive)
same,"activity, negative = inhibition",[18]; parasite line B,0.537% (inactive)
